Activity calls are given as the source filed them.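 The calls were made as follows, unless noted: active = fluorescence slope after compound addition differing from the mean of all screened samples at 99.7% confidence, in either direction; inactive = the rest.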
Columns and labels:
[1] = inhibitors of TNFa-induced NFkB p65 translocation, primary screen, imaging, HUVEC, MLSMR starter and 10KST1 sets (AID 438;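 active = inhibition above 20% together with a positive visual image hit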;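 also: compound added about 3h40 before a 20 min TNFalpha stimulation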;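 as to inhibition: signal is the nuclear over cytoplasmic p65 intensity ratio per well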); details: HUVEC TNFa-induced p65 nuclear translocation; cell count: measured here: nuclei count (cytotoxicity indicator), at 2.08 µM; inhibition: at 2 µM, stronger effect = higher value, 0% TNFa-plus-vehicle, 100% no-TNFa wells
[2] = reduction of polyQ htt aggregates in cells – imaging, exon1htt(103Q)mCFP cells, high-content imaging, primary screen (AID 483;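 active = visual image review flags a hit and inhibition of aggregation exceeds 20%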;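 also: compound exposure lasted 3 days before fixation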;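 as to nuclei count: percent of the per-plate median nuclei count of sample wells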); details: exon1htt(103Q)mCFP cell line, aggregate imaging, at 2 µM; inhibition of aggregation: stronger effect = higher value; nuclei count: measured here: cell count, toxicity
[3] = endothelial E-selectin expression blockers – imaging, HUVEC, immunofluorescence, MLSMR starter and 10KST1 sets, primary screen (AID 487;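 active = visually confirmed hit in the image check and inhibition above 20%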;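 as to inhibition: signal is fraction of cell area covered by stained E-selectin grains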;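 as to nuclei count: 100% = median nuclei count of all wells on the same plate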); details: HUVEC TNFalpha-induced E-selectin immunofluorescence imaging, at 2 µM; inhibition: stronger effect = higher value; nuclei count: measured here: cell number, toxicity
[4] = molecular target: Voltage-gated potassium channel subunit beta-2 (Rattus norvegicus) (UniProt P62483); test: inhibitors of rat Kvbeta2 reductase activity – biochemical, NADPH fluorescence, primary screen (AID 622;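 active = fluorescence slope higher than the sample average by over 3 SD, cut at about -0.22 in these data, passing the limit was not always enough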;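 also: slope of raw intensity against log time taken from 70 to 1610 s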); details: recombinant KvBeta, 4-cyanobenzaldehyde reduction, at 10 µM, stronger effect = higher value
Sequence of Voltage-gated potassium channel subunit beta-2 (Rattus norvegicus) (P62483 whole entry, looked up): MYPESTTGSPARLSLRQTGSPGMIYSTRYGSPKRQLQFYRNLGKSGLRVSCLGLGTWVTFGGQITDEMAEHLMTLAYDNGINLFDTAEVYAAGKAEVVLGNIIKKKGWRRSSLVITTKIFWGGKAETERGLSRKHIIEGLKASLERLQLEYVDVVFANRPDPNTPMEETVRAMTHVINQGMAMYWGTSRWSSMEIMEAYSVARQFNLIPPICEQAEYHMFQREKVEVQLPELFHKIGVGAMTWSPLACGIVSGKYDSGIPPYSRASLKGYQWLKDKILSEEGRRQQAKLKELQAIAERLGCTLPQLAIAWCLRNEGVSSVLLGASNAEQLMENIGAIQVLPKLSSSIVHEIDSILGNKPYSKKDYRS

[5] = molecular target: Voltage-gated potassium channel subunit beta-2 (Rattus norvegicus) (UniProt P62483); test: enhancers of rat Kvbeta2 NADPH turnover – biochemical, NADPH fluorescence, primary screen (AID 623;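 active = NADPH fluorescence slope more negative than the mean of all samples by about 3 SD, 99.7% confidence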;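 also: fluorescence intensity change per second fitted from 20 to 320 s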); details: Recombinant KvBeta, NADPH fluorescence decrease slope, 10 min; at 10 µM; stronger effect = lower value
[6] = molecular target: Alpha-2C adrenergic receptor (Homo sapiens) (UniProt P18825); test: compounds altering alpha2C-coupled GIRK flux – cell-based, HEK293 alpha2C/GIRK1/2, thallium flux, primary screen (AID 624); details: thallium flux BTC fluorescence, at 10 µM, actives lie on both sides;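 also: slope of fluorescence ratio to pre-addition baseline per second over 15 to 24 s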
Sequence of Alpha-2C adrenergic receptor (Homo sapiens) (P18825 whole entry, looked up): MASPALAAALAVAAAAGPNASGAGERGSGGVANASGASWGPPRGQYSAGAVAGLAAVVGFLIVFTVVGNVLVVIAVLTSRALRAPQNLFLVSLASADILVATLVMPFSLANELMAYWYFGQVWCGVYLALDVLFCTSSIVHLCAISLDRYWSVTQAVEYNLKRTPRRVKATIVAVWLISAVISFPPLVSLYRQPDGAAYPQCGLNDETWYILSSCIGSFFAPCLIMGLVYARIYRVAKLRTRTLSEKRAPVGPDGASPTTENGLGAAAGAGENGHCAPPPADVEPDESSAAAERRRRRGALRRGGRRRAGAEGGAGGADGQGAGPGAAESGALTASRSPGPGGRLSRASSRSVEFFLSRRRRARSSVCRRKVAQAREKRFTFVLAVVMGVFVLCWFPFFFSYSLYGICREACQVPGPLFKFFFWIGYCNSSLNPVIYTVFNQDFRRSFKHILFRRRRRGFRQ

[7] = blockers of RIG-like receptor reporter activation – cell-based, Sendai virus stimulus, luciferase, 10K MLSCN set, TLR/RLR signaling modifier project, primary screen (AID 602276;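 active = inhibition at or above 50% at 10 µM; inactive = inhibition below 50%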;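 also: firefly luciferase from ISG56 promoter only with Renilla not read in this screen; 0% = Sendai virus plus DMSO and 100% = medium plus DMSO without virus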); details: HEK293 RL24 IRF3 luciferase reporter, at 10 µM, stronger effect = higher value
[8] = TLR3 IRF3 reporter activation blockers – cell-based, poly I:C stimulus, luciferase, 10K MLSCN set, primary screen (AID 602277;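 active = inhibition of the reporter signal at or above 50%; inactive = inhibition below 50%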); details: HEK293-TLR3 RL24 IRF3 luciferase reporter, at 10 µM, stronger effect = higher value

Compound	cell count [1]	inhibition [1]	inhibition of aggregation [2]	nuclei count [2] [%]	inhibition [3]	nuclei count [3] [%]	fluorescence slope [4]	NADPH fluorescence slope [5]	slope [6]	inhibition [7]	inhibition [8]
C1CCc2nnc(-c3nnc4n3CCCCC4)n2CC1	396	3% (inactive)	-5.5% (inactive)	100	-3.6% (inactive)	105	-0.344 (inactive)	-2.9e-05 (inactive)	0.00555 (inactive)	11.6% (inactive)	10.3% (inactive)
CCOC(=O)Cn1c(=N)n(CCOc2cccc(C)c2)c2ccccc21	426	-18.5% (inactive)	19.9% (inactive)	108	-112% (inactive)	224	-0.322 (inactive)	2e-05 (inactive)	0.00636 (inactive)	11.4% (inactive)	19.4% (inactive)
CCC(=O)Nc1ccc(NC(=O)c2cccc(OC)c2)nc1	742	-7.5% (inactive)	-5.7% (inactive)	105	-92.8% (inactive)	160	-0.465 (inactive)	1.2e-05 (inactive)	0.00556 (inactive)	-60.4% (inactive)	-106% (inactive)
Cc1cc2c(cc1C)C(=O)NC(C)(C)C2	417	-1.1% (inactive)	-12.1% (inactive)	108	-20.1% (inactive)	120	-0.375 (inactive)	6.6e-05 (inactive)	0.01 (inactive)	-1.09% (inactive)	0.395% (inactive)
COc1ccc(-c2noc(CCCC(=O)O)n2)cc1	696	-7.8% (inactive)	-3.1% (inactive)	125	-54.3% (inactive)	107	-0.341 (inactive)	1.2e-05 (inactive)	0.00595 (inactive)	35% (inactive)	86.3% (active)
CCOC(=O)N1CCN(C(=O)COc2ccc(S(=O)(=O)NC3CCCCC3)cc2C)CC1	536	9.7% (inactive)	-14.2% (inactive)	105	-31.8% (inactive)	93.5	-0.644 (inactive)	-4.2e-05 (inactive)	0.00446 (inactive)	3.18% (inactive)	-12.8% (inactive)
CCc1nnc(NC(=O)c2cc3c(s2)CCCCC3)s1	662	4.4% (inactive)	4.1% (inactive)	131	-89.1% (inactive)	108	-0.406 (inactive)	-0.000125 (inactive)	0.00621 (inactive)	-50.8% (inactive)	-103% (inactive)
CCN(CC)c1ccc(/C=N/n2nnnc2N)c(O)c1	428	-1.1% (inactive)	-13.8% (inactive)	101	-29.5% (inactive)	130	-0.413 (inactive)	6.9e-05 (inactive)	0.00627 (inactive)	4.84% (inactive)	1.57% (inactive)
CC1CCC2C(C1)c1sc(=O)[nH]c1SC2(C)C (stereo not given)	815	-7.3% (inactive)	16.6% (inactive)	98.3	-18.7% (inactive)	116	-0.365 (inactive)	2e-05 (inactive)	0.00605 (inactive)	-1.58% (inactive)	10.1% (inactive)
O=C(OCCN1C(=O)c2ccccc2C1=O)c1ccc(S(=O)(=O)N2CCCCCC2)cc1	390	-9.2% (inactive)	-7.2% (inactive)	95.1	-10.3% (inactive)	108	-0.605 (inactive)	-2.9e-05 (inactive)	0.00625 (inactive)	19.6% (inactive)	12.1% (inactive)
c1ccc(CNc2c3c(nc4ncnn24)CCCC3)nc1	912	2.1% (inactive)	-30.3% (inactive)	102	-39.1% (inactive)	111	-0.542 (inactive)	-9.4e-06 (inactive)	0.00501 (inactive)	15.7% (inactive)	13.9% (inactive)
Cc1csc(NC(=O)CCCSc2nc3ccccc3s2)n1	387	0.9% (inactive)	0.5% (inactive)	97.4	-33.8% (inactive)	110	-0.594 (inactive)	-2.4e-05 (inactive)	0.00267 (inactive)	23.5% (inactive)	26.7% (inactive)
COc1cc(C2N=C(c3ccccc3)NO2)cc(Br)c1O (stereo not given)	770	4.6% (inactive)	-13.7% (inactive)	94.3	-121% (inactive)	108	-0.546 (inactive)	2.2e-05 (inactive)	0.00675 (inactive)	-15.8% (inactive)	-15.1% (inactive)
COc1cccc(C2CC(c3ccc(F)cc3)Nc3nc(N)nn32)c1 (stereo not given)	605	-6.5% (inactive)	1.4% (inactive)	105	-6.1% (inactive)	117	-0.501 (inactive)	2.1e-05 (inactive)	0.00747 (inactive)	-17.7% (inactive)	16.2% (inactive)
CCOc1ccc2nc(SCC(=O)N3CCCCCC3)c(C#N)cc2c1	611	9.1% (inactive)	-7.9% (inactive)	98.1	-95.4% (inactive)	150	-0.584 (inactive)	-3.2e-05 (inactive)	0.00304 (inactive)	-1.31% (inactive)	-24.8% (inactive)
CCN1CCN(c2ncnc3c2cnn3-c2ccc(C)cc2C)CC1	561	1.3% (inactive)	-28.5% (inactive)	94.2	1.5% (inactive)	112	-0.538 (inactive)	-1.4e-05 (inactive)	0.00772 (inactive)	10.8% (inactive)	18.9% (inactive)
Cc1noc(/C=C/N(C)C)c1S(=O)(=O)N1CCCC(C(=O)N2CCc3ccccc32)C1 (stereo not given)	620	-4% (inactive)	-4.7% (inactive)	86.6	-16.5% (inactive)	95.3	-0.537 (inactive)	-5.3e-05 (inactive)	0.00689 (inactive)	11.8% (inactive)	45.3% (inactive)
O=C(Nc1ccc2c(c1)OCCO2)C1CCCN1S(=O)(=O)c1cccc2cccnc12 (stereo not given)	743	4.4% (inactive)	4.5% (inactive)	128	-42.2% (inactive)	106	-0.537 (inactive)	-4.4e-05 (inactive)	0.00567 (inactive)	3.98% (inactive)	22.9% (inactive)
O=C(Nc1cccnc1)c1ccc2c(c1)C(=O)N(Cc1cccnc1)C2=O	386	1.4% (inactive)	9% (inactive)	105	-26.9% (inactive)	99.7	-0.615 (inactive)	-1.2e-05 (inactive)	0.00348 (inactive)	5.57% (inactive)	11.9% (inactive)
COCCn1c(SCC(=O)Nc2cccc(OC)c2)nnc1-c1ccc(Cl)cc1	467	6.7% (inactive)	8.5% (inactive)	94.1	-19.6% (inactive)	97.1	-0.598 (inactive)	-2.9e-05 (inactive)	0.00322 (inactive)	16.4% (inactive)	22.6% (inactive)
